Laboratory results from ChEMBL document CHEMBL2218924, “A broad activity screen in support of a chemogenomic map for kinase signalling research and drug discovery” (Biochem J, 2013).

Legend:
[1] = molecular target: Vascular endothelial growth factor receptor 3 (Homo sapiens) (UniProt P35916); settings: at 10 µM
[2] = molecular target: Macrophage colony-stimulating factor 1 receptor (Homo sapiens) (UniProt P07333); settings: at 1 µM
[3] = molecular target: Macrophage colony-stimulating factor 1 receptor (Homo sapiens) (UniProt P07333); settings: at 10 µM
[4] = molecular target: Tyrosine-protein kinase Fyn (Homo sapiens) (UniProt P06241); settings: at 1 µM
[5] = molecular target: Tyrosine-protein kinase Fyn (Homo sapiens) (UniProt P06241); settings: at 10 µM
[6] = molecular target: T1, Mitogen-activated protein kinase kinase kinase kinase 2 (Homo sapiens) (UniProt Q12851); settings: at 1 µM
T1 sequence (whole entry): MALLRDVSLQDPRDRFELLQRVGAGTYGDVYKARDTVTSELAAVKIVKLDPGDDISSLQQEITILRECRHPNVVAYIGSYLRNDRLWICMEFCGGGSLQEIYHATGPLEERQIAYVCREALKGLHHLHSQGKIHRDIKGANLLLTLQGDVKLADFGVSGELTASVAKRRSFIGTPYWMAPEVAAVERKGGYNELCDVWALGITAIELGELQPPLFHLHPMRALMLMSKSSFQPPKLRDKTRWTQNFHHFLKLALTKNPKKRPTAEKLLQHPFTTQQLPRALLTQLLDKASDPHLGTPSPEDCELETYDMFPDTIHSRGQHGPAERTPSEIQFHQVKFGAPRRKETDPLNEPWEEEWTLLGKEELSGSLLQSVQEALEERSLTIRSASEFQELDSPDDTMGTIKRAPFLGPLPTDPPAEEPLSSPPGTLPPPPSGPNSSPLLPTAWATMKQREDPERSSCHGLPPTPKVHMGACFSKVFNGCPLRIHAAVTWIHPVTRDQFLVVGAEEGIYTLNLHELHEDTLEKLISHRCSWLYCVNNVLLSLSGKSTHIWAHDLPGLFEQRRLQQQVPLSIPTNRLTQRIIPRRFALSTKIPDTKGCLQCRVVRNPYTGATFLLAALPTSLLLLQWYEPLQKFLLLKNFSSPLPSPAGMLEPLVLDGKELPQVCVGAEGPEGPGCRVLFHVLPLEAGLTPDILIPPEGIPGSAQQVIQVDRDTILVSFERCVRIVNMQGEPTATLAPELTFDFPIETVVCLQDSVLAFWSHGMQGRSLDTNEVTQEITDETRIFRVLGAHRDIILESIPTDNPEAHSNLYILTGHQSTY

[7] = molecular target: G protein-coupled receptor kinase 5 (Homo sapiens) (UniProt P34947); settings: at 10 µM
[8] = molecular target: G protein-coupled receptor kinase 6 (Homo sapiens) (UniProt P43250); settings: at 10 µM
[9] = molecular target: T2, Rhodopsin kinase GRK7 (Homo sapiens) (UniProt Q8WTQ7); settings: at 1 µM
T2 sequence (whole entry): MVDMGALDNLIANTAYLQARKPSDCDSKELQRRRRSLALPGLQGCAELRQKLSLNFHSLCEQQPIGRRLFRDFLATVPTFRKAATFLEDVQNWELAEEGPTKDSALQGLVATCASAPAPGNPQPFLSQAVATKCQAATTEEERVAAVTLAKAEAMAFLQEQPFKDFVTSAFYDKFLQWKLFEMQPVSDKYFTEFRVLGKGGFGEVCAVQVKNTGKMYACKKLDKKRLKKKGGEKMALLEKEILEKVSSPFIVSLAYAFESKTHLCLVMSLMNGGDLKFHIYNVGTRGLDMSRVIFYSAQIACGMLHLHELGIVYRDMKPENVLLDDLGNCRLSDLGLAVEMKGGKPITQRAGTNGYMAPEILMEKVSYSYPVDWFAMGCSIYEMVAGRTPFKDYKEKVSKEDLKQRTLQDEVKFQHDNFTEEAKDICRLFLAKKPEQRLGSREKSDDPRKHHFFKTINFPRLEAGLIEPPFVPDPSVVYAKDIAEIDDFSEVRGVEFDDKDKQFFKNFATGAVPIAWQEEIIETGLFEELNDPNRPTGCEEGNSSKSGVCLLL

[10] = molecular target: T2, Rhodopsin kinase GRK7 (Homo sapiens); settings: at 10 µM
[11] = molecular target: Glycogen synthase kinase-3 alpha (Homo sapiens) (UniProt P49840); settings: at 1 µM
[12] = molecular target: Glycogen synthase kinase-3 alpha (Homo sapiens) (UniProt P49840); settings: at 10 µM
[13] = molecular target: Glycogen synthase kinase-3 beta (Homo sapiens) (UniProt P49841); settings: at 1 µM
[14] = molecular target: Glycogen synthase kinase-3 beta (Homo sapiens) (UniProt P49841); settings: at 10 µM
[15] = molecular target: Homeodomain-interacting protein kinase 1 (Homo sapiens) (UniProt Q86Z02); settings: at 1 µM
[16] = molecular target: Homeodomain-interacting protein kinase 1 (Homo sapiens) (UniProt Q86Z02); settings: at 10 µM
[17] = molecular target: Homeodomain-interacting protein kinase 2 (Homo sapiens) (UniProt Q9H2X6); settings: at 1 µM
[18] = molecular target: Homeodomain-interacting protein kinase 2 (Homo sapiens) (UniProt Q9H2X6); settings: at 10 µM
[19] = molecular target: Homeodomain-interacting protein kinase 3 (Homo sapiens) (UniProt Q9H422); settings: at 1 µM
[20] = molecular target: T1, Mitogen-activated protein kinase kinase kinase kinase 2 (Homo sapiens); settings: at 10 µM

Sequence of Macrophage colony-stimulating factor 1 receptor (Homo sapiens) (P07333 whole entry): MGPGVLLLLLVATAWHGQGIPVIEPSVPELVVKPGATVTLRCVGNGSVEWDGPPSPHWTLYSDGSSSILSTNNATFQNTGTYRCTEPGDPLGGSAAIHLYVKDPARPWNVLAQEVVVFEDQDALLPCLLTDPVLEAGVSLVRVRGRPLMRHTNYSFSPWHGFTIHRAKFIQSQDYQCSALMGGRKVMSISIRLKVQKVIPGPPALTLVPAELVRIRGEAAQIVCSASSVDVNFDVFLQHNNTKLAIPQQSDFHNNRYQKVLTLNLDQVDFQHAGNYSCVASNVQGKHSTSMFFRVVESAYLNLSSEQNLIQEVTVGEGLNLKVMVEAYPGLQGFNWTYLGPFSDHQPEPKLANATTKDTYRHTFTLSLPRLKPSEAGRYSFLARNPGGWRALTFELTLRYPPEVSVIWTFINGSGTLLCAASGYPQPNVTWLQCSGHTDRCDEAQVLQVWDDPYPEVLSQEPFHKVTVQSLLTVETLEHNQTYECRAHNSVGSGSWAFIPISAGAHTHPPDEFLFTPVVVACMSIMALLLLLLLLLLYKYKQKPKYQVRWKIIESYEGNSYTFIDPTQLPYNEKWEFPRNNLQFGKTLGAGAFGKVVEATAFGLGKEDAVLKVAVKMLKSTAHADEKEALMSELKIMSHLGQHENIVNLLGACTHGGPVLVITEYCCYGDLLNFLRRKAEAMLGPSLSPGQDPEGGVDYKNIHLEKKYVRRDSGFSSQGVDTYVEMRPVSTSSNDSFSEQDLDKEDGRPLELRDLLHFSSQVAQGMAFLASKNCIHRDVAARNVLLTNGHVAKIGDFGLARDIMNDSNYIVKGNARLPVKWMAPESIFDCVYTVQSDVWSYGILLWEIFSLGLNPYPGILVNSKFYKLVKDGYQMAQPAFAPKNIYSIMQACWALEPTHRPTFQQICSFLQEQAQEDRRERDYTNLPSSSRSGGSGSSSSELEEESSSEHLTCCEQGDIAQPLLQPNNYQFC
Sequence of Homeodomain-interacting protein kinase 3 (Homo sapiens) (Q9H422 whole entry, looked up): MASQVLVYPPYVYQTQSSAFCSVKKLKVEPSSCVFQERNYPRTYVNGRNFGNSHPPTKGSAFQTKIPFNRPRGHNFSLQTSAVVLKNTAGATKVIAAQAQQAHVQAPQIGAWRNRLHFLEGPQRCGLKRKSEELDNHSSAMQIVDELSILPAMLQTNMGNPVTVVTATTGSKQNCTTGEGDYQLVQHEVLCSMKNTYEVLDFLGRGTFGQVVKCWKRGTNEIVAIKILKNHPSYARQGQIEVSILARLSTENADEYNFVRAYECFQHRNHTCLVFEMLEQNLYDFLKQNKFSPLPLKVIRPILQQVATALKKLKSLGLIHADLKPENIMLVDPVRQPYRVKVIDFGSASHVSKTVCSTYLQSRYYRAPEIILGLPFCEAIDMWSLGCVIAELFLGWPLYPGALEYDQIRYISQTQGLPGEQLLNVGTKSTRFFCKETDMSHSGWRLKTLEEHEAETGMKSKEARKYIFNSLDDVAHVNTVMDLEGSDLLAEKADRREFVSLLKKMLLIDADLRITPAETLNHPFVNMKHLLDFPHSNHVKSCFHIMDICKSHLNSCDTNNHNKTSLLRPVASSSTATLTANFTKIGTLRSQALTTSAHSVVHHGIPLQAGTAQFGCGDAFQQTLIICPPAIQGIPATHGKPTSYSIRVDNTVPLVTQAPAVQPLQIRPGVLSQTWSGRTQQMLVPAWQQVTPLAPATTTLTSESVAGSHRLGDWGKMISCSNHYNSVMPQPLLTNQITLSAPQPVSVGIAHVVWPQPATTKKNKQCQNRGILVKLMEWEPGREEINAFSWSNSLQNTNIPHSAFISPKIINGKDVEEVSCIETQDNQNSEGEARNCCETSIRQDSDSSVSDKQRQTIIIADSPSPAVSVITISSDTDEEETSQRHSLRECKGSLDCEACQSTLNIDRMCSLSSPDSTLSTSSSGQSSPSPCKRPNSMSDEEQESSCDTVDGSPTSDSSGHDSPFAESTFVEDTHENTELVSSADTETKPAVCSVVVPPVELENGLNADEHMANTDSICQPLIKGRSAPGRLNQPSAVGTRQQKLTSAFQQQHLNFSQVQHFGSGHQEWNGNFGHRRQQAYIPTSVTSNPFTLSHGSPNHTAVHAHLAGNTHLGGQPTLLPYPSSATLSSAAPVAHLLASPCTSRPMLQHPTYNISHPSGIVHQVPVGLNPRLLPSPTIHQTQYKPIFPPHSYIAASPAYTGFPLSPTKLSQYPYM
Sequence of Tyrosine-protein kinase Fyn (Homo sapiens) (P06241 2-537 limits assumed): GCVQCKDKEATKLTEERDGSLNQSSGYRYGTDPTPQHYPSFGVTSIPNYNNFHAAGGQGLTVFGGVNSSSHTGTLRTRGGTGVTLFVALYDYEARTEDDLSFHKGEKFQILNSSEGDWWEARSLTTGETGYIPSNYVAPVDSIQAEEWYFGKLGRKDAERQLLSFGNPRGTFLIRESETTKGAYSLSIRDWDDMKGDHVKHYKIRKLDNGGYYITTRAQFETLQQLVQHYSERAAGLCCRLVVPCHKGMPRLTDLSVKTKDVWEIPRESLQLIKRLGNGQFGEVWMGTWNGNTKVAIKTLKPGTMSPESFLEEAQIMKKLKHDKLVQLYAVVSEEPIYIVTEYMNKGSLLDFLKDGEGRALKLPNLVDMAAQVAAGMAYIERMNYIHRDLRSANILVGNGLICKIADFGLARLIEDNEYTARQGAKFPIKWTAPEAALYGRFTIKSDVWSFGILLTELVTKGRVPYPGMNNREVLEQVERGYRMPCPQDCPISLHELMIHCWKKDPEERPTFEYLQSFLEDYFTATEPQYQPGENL
Sequence of Homeodomain-interacting protein kinase 2 (Homo sapiens) (Q9H2X6 whole entry, looked up): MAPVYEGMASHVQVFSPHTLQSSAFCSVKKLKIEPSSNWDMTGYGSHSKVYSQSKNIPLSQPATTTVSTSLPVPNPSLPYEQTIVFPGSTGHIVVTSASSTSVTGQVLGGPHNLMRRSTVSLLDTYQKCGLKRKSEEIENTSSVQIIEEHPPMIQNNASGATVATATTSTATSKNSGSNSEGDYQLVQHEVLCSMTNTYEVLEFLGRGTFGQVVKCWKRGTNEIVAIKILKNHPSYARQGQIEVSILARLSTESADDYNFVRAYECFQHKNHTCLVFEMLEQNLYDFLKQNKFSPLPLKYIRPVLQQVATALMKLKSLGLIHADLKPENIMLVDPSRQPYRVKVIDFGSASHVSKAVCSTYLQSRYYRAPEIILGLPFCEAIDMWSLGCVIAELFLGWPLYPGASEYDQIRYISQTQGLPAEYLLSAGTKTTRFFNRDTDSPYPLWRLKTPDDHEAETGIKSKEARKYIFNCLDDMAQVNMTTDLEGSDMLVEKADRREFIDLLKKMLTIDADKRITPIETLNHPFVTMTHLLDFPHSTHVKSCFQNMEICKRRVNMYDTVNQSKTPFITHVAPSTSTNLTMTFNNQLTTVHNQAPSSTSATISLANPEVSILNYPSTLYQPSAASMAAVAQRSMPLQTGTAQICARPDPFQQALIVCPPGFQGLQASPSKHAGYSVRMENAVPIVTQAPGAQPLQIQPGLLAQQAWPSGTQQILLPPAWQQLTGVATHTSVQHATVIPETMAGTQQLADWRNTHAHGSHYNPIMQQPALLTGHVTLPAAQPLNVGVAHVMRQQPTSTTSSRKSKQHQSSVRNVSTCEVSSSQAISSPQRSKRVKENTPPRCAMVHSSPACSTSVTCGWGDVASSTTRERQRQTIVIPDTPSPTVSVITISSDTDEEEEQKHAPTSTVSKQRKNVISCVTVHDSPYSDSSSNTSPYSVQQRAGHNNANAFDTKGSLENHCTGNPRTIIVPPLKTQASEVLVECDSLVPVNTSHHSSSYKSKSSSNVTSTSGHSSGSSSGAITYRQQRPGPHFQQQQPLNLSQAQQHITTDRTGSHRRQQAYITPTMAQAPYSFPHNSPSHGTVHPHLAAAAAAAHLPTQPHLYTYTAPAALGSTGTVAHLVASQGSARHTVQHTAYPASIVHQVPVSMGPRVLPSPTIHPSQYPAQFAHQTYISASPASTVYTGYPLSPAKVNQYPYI
Sequence of G protein-coupled receptor kinase 5 (Homo sapiens) (P34947 whole entry, looked up): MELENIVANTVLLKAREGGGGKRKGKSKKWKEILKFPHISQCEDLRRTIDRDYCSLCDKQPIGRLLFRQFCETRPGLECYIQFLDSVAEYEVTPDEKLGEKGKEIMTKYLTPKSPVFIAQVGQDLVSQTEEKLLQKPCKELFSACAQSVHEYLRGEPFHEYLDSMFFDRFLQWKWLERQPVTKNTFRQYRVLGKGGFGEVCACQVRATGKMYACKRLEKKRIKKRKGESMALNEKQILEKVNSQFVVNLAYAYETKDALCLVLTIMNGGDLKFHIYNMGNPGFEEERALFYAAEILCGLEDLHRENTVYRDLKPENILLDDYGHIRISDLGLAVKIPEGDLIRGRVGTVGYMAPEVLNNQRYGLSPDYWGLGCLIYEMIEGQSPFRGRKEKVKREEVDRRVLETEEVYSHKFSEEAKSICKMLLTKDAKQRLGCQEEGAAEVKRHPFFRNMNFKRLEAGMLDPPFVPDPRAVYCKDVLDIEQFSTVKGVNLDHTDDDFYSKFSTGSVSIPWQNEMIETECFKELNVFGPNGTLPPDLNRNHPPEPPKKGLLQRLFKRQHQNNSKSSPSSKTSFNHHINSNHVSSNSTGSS
Sequence of G protein-coupled receptor kinase 6 (Homo sapiens) (P43250 whole entry, looked up): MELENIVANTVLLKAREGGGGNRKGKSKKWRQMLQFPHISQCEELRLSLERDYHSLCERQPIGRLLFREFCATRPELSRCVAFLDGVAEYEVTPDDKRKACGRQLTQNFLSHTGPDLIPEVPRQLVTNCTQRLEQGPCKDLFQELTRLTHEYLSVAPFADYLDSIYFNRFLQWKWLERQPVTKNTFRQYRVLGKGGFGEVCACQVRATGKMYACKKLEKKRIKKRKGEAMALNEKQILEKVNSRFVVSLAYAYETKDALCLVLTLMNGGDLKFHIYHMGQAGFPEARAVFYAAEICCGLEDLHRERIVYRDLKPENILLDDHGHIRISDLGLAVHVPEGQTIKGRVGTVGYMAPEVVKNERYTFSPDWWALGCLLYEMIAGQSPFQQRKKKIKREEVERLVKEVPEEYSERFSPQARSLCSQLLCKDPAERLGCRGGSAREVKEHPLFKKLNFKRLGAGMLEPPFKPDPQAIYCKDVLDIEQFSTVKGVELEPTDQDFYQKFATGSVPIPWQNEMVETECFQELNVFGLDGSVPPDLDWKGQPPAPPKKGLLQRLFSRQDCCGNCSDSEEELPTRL

SMILES | residual activity [1] | residual activity [2] | residual activity [3] | residual activity [4] | residual activity [5] | residual activity [6] | residual activity [7] | residual activity [8] | residual activity [9] | residual activity [10] | residual activity [11] | residual activity [12] | residual activity [13] | residual activity [14] | residual activity [15] | residual activity [16] | residual activity [17] | residual activity [18] | residual activity [19] | residual activity [20]
Cc1ccc(NC2=CC(=O)c3sc(C)nc3C2=O)cc1 | 84% | 96% | 79% | 82% | 93% | 86% | 99% | 85% | 84% | 89% | 119% | 106% | 117% | 118% | 100% | 90% | 97% | 98% | 92% | 
COc1cc2ncnc(Nc3ccc(Oc4ccccc4)cc3)c2cc1OC | 0% | 49% | 53% | 2% | 0% |  | 104% | 88% | 103% | 92% | 91% | 178% | 84% | 97% | 102% | 106% | 99% | 99% | 94% | 
CN(C)c1ccc(/C=C2\C(=O)Nc3ccccc32)cc1 | 1% | 8% | 2% | 83% | 56% | 83% | 86% | 90% | 96% | 84% | 103% | 108% | 92% | 97% | 96% | 102% | 97% | 83% | 102% | 25%
CN(C)CCCn1cc(C2=C(c3c[nH]c4ccccc34)C(=O)NC2=O)c2ccccc21 |  | 50% | 30% | 102% | 70% | 75% | 9% | 32% | 58% | 7% | 18% | 2% | 24% | 3% | 90% | 53% | 69% | 21% | 87% | 22%
CO[C@H]1C[C@@H]2CC[C@@H](C)[C@@](O)(O2)C(=O)C(=O)N2CCCC[C@H]2C(=O)O[C@H]([C@H](C)C[C@@H]2CC[C@@H](O)[C@H](OC)C2)CC(=O)[C@H](C)/C=C(\C)[C@@H](O)[C@@H](OC)C(=O)[C@H](C)C[C@H](C)/C=C/C=C/C=C/1C | 106% | 85% | 65% | 88% | 95% | 85% | 99% | 83% | 94% | 86% | 117% | 193% | 96% |  | 91% | 101% | 103% | 99% | 91% | 79%
c1ccc2c(-c3ccncc3)c[nH]c2c1 | 60% | 110% | 92% | 89% | 78% | 86% | 97% | 83% | 96% | 79% |  | 135% | 94% | 88% | 95% | 98% | 100% | 85% | 95% | 50%
CC[n+]1c(/C=C/N(C)c2ccccc2)n(-c2ccccc2)c2ccc(-c3nc4ccccc4s3)cc21 | 52% | 93% | 71% | 101% | 60% | 103% | 91% | 93% | 112% | 97% | 122% |  | 109% | 116% | 102% | 93% | 95% | 77% | 99% | 73%
CC(=O)c1ccc(N2CCOCC2)cc1O | 88% |  |  | 80% | 96% | 91% | 86% | 91% | 95% | 90% |  |  | 101% | 109% | 97% | 104% | 100% | 94% | 95% | 89%
Oc1ccc(Nc2nc(-c3ccc(Cl)cc3)cs2)cc1 | 21% | 72% | 43% | 87% | 68% | 97% | 100% | 102% | 103% | 103% | 97% | 88% | 131% | 114% |  | 95% | 92% | 89% | 105% | 60%
CCN(CC)C(=O)c1ccc(Nc2nc(OCC3CCCCC3)c3nc[nH]c3n2)cc1 | 0% | 1% | 2% | 35% | 5% | 33% |  |  | 97% | 78% | 72% | 15% | 75% | 26% |  |  |  | 28% | 99% | 3%
N#C/C(=C(\N)Sc1ccc(N)cc1)c1ccccc1C(F)(F)F | 64% | 86% | 68% | 71% | 13% | 69% | 95% | 93% | 97% | 91% | 89% | 87% | 99% | 96% | 109% | 101% | 99% | 92% | 93% | 72%
c1ccc(-c2n[nH]c3c2oc2ccccc23)cc1 | 1% | 6% | 1% | 86% | 51% | 84% | 94% | 86% | 95% | 64% |  |  | 95% | 67% |  |  | 98% | 58% | 92% | 30%
N#CCCc1ccc2c(c1)-c1[nH]c3ccc([N+](=O)[O-])cc3c1CC(=O)N2 | 2% | 24% | 19% | 17% | 1% | 2% |  |  |  |  | 1% | 0% | -3% | 0% |  |  | 64% | 24% |  | 2%
